In all, about 1,500 compounds went through this assay and about 460 (31%) were called active. Another 1% or so got no clear call; they are omitted.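 Rule for the calls: active = curve reaches 40% activation over neutral controls at an AC40 no higher than the top valid tested concentration; inconclusive = no clear call, values can overlap the other calls; inactive = signal moving opposite to the expected increase, and the rest.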 These entries were drawn from the full list. Results with a measured potency or affinity are listed apart.
Test: activators of glucose-dependent insulin secretion, dose response, cell-based, INS-1E, Gaussia luciferase, luminescence, cherry-pick, set 2 (AID 977607);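 note: 0% = median of the plate neutral control wells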
Conditions: INS-1E GLuc insulin secretion reporter, 2-3 h, active compounds read high; at 35 µM, 100% = signal doubled over neutral wells unless noted

Max activation, inactive:
CCOc1ccc(C(C)=O)cc1COC(=O)CN1C(=O)NC2(CCCC2)C1=O -28.5% [at 0.005 µM, 100% = signal doubled over neutral wells]
COc1ccc2ccc(=O)oc2c1CC=C(C)C -13.3% [at 0.015 µM, 100% = signal doubled over neutral wells]
COc1ccc(CNC(=O)COC(=O)c2cc(C)nc3ccccc23)cc1 16.2%
CCOC(=O)Cn1c(=O)n(Cc2ccc(OC)cc2)c(=O)c2cccnc21 -22.7% [at 0.005 µM, 100% = signal doubled over neutral wells]
CCOC(=O)c1c(C)[nH]c(C(C)=NNC(=O)c2cccs2)c1C -42% [at 11 µM, 100% = signal doubled over neutral wells]
CCOC(=O)c1oc2ccccc2c1NC(=O)c1ccco1 -17.8% [at 0.135 µM, 100% = signal doubled over neutral wells]
CNC(=O)C(=O)NCC1OCCCN1S(=O)(=O)c1ccc(F)cc1C (stereo not given) -17.8% [at 0.005 µM, 100% = signal doubled over neutral wells]
CC(C)NC(=O)C1(C)CCN1Cc1cccc(C#N)c1 (stereo not given) -13.6% [at 0.0016 µM, 100% = signal doubled over neutral wells]
COc1ccc(-c2cccc(C(=O)Nc3ccc(C)cc3)c2)cc1 26.8%
Cc1cccc(C(=O)NC(=S)NNC(=O)COc2c(C)cccc2C)c1 -26.2% [at 11 µM, 100% = signal doubled over neutral wells]
Cc1ccc(-n2nnnc2SCc2ccc(C(=O)O)cc2)cc1C -23.5% [at 3.8 µM, 100% = signal doubled over neutral wells]
N#Cc1sc2nc(C3CC3)cc(-c3ccccc3)c2c1N -14.8% [at 0.015 µM, 100% = signal doubled over neutral wells]
N#CC1=C(N)Oc2nc(-c3ccccc3)[nH]c2C1c1cccnc1 (stereo not given) -20.8% [at 0.005 µM, 100% = signal doubled over neutral wells]
O=C1CSC(c2cccc(O)c2)N1Cc1ccccc1 (stereo not given) -24.7% [at 0.005 µM, 100% = signal doubled over neutral wells]
C/C=C/c1ccc(OCCN2C(=O)NC(C)(C)C2=O)c(OC)c1 -11.4% [at 0.005 µM, 100% = signal doubled over neutral wells]

Reference: PubChem BioAssay AID977607 (Broad Institute, 2014)
